Tb PFK inh = qHTS Assay to Find Inhibitors of T. brucei phosphofructokinase; ATP-dependent 6-phosphofructokinase (Trypanosoma brucei brucei), O15648; T. brucei PFK, ADP-Glo luminescence; Potency, µM (top dose mostly 57.5 µM), for inactives: top-dose activity, negative = inhibition, usual class: inhibitors; 0.17% of 330,000 active;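 further: 0% = uninhibited 1x PFK enzyme wells and -100% = no-enzyme wells; nearly all actives have a fitted effect of over 60% in size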
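Activity is normalized to no-enzyme wells (full inhibition) and 1.25 nM enzyme wells (no inhibition). Reaction: 0.5 mM F6P, 0.1 mM ATP, 45 min RT, ADP-Glo luminescence; concentration-response curves fitted and classed by quality.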
BRCA1 expr up = qHTS Assay to Identify Small Molecule Activators of BRCA1 Expression; MCF7-BRCA1-FFLuc reporter, luminescence, 48 h; response scale: scaled: vehicle 0%, 10 µM genistein 100%; Potency, µM (titrated, usually from 46.1 µM), for the others: top-dose activation, most hits filed as activators; 1.1% of 380,000 active; further: nearly all actives have a fitted effect of over 80% in size
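Compounds are tested at multiple concentrations on MCF7 BRCA1-luciferase reporter cells seeded at 2000 per well; after 48 h, a single luminescence end-point is taken and curves fitted to the normalized data.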
PLK1 PBD block = qHTS for Inhibitors of PLK1-PDB (polo-like kinase 1 - polo-box domain): Primary Screen; Plk1 PBD binding of FITC phosphopeptide, fluorescence polarization; 2.8% of 360,000 active; Serine/threonine-protein kinase PLK1 (Homo sapiens), P53350; Potency, µM, for inactives: max response, negative = inhibition, hits mostly inhibitors; further: series mostly up to about 57 µM; on the % scale 0 is the no-effect control and ±100 the full control effect; nearly all actives have a fitted effect of over 65% in size
VDR inhibitor = Inhibitors of the vitamin D receptor (VDR): qHTS; Potency, µM, without a hit: max response, negative = inhibition, most hits filed as inhibitors; VDR-SRC2-3 peptide fluorescence polarization, 2 h; Vitamin D3 receptor (Homo sapiens), P11473; 0.93% of 400,000 active; further: on the % scale 0 is the no-effect control and ±100 the full control effect
Target sequence (P11473 whole entry, looked up): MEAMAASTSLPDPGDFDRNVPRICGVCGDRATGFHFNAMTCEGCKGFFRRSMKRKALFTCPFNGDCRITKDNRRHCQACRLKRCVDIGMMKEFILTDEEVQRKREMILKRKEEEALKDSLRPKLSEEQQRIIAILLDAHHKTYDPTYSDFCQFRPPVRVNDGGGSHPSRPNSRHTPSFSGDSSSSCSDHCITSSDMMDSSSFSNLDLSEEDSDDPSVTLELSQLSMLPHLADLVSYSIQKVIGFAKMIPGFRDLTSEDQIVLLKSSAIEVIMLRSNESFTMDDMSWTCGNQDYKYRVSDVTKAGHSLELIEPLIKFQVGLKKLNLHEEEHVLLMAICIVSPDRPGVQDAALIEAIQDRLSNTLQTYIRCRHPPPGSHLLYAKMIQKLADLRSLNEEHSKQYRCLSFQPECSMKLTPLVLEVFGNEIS
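After 23 nl compound addition and a short centrifugation, plates sat for 2 hours at ambient temperature; polarization of fluorescence then indicated loss of VDR binding to peptide SRC2-3.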
Starred values were filed as active, the others as inactive; ? = inconclusive; . = no result given. The list is not random: actives were taken first. Their share in the collection is about 3.9%. The call rests on the fitted dose curve; in most records, active means well fitted curve in the direction sought with a large enough effect; inconclusive means small, poorly fitted or top-dose-only effect, or another doubt; inactive means no such curve, though single readings can be large; an effect the other way counts as inactive or inconclusive. Potency means the concentration at half of the fitted maximal effect.

SMILES	Tb PFK inh	BRCA1 expr up	PLK1 PBD block	VDR inhibitor
COc1ccc(/C=N/NC(=O)Nc2cccc3nsnc23)cc1	0%	-45%	24µM*	?
O=C(NNC(=O)c1sccc1-n1cccc1)c1ccc(F)cc1	-1%	-12%	-17%	-14%
COc1cc(OC)c(OC)cc1/C=C1\Oc2cc(OCC(=O)N3Cc4ccccc4C[C@H]3C(=O)O)ccc2C1=O	12µM*	-18%	51%	-3%
NC(=O)c1cc[n+](CC(=O)c2ccc(NC(=O)c3ccccc3)cc2)cc1	-29%	-7%	24µM*	?
COc1ccc(-n2nc(C(=O)N3CCCC(C)C3)c3c4ccccc4n(C)c3c2=O)cc1Cl (stereo not given)	.	.	.	7%
CC1(C)CC(=O)C(C(C2=C(O)CC(C)(C)CC2=O)c2cccc(O)c2)C(=O)C1 (stereo not given)	0%	-21%	?	-20%
CCCc1noc(-c2ccc(-c3ccccc3)cc2)n1	-3%	8.9µM*	0%	-5%
COc1cc(C=CC(=O)c2cc(OC)c(OC)c(OC)c2)cc(OC)c1OC	.	-91%	-1%	?
Cc1ccc(OC(=O)NC2CCS(=O)(=O)C2)cc1C (stereo not given)	0%	-1%	-3%	10%
O=c1[nH]c(=S)n(-c2ccc(Br)cc2)c2ncccc12	.	6%	-6%	-14%
CC(C)(C)c1ccc2c(c1)OC(C(=O)N/N=C\c1ccccn1)CO2 (stereo not given)	-4%	-1%	-8%	-14%
Cc1c(NC(=O)C(C)OC(=O)COc2ccccc2)c(=O)n(-c2ccccc2)n1C (stereo not given)	-3%	-4%	-9%	-2%
Cc1ccc(NC2=Nc3ccccc3CS2)cc1	1%	-2%	-5%	-6%
CC1=NN(C(=O)c2c(Br)cnn2C)C(O)(C(F)(F)F)C1 (stereo not given)	2%	-6%	11µM*	-14%
O=C(N/N=C/c1cc(Cl)c(O)c(Cl)c1)c1cc2c(ccc3ccccc32)o1	-24%	?	24µM*	-19%
CC(C)(C)OC(=O)[C@H](Cc1ccccc1)NC(=O)c1nc[nH]c1C(=O)N1CCN(c2ccccc2)CC1	2%	-8%	21µM*	?
O=[N+]([O-])c1cc(-c2nc(-c3ccncc3)no2)ccc1NCc1ccccc1	.	15%	.	13%
C=C(C)CNC(=O)CCc1nnc(Cc2cccc(C(F)(F)F)c2)o1	-9%	?	-12%	-9%
CN1C/C(=C/c2ccccc2[N+](=O)[O-])C(=O)/C(=C\c2ccccc2[N+](=O)[O-])C1	.	-89%	-18%	71µM*
Cc1nn(C)c2c1c(C(F)(F)F)cc(=O)n2CC(=O)NCCC(C)C	.	.	.	8%
Cn1c(N)c(C(=O)COC(=O)CSc2cccc3cccc(Cl)c23)c(=O)n(C)c1=O	-2%	-21%	27µM*	5%
CCOC(=O)C1(C)NC(c2ccccc2F)C2C(=O)N(c3cccc(C(C)=O)c3)C(=O)C21 (stereo not given)	-1%	27%	3.8µM*	25µM*
COc1cc(/C=N/N2CCOCC2)ccc1OCc1ccccc1	-7%	7.9µM*	-25%	-14%
COc1ccc(N(C(=O)c2ccc(Cl)cc2)S(=O)(=O)c2ccc(C)cc2)cc1	.	.	.	-4%
COC(=O)CSCc1nc2ccccc2[nH]c1=O	1%	-30%	12µM*	?
SMILES	Tb PFK inh	BRCA1 expr up	PLK1 PBD block	VDR inhibitor
Fc1ccc(N2CCN(C(c3cccs3)c3nnnn3CCc3ccccc3)CC2)cc1 (stereo not given)	-2%	-34%	24µM*	-5%
CCOC(=O)Cc1c(C)nc2c(-c3ccc(Cl)cc3)cnn2c1C	0%	3%	19µM*	-13%
CN1CCN(C(=O)Cn2ncc3c4ccccc4n(Cc4ccc(F)cc4)c3c2=O)CC1	.	.	.	2%
CC(C)OCCCNC(=O)CCCn1c(SCC(N)=O)nc2c(sc3ccccc32)c1=O	.	.	.	-2%
O=S1(=O)CC(O)C(NCc2ccco2)C1 (stereo not given)	-2%	1%	-4%	?
COc1ccc(NC(=O)c2cc(S(=O)(=O)N3CCCC(C)C3)cn2C)c(OC)c1 (stereo not given)	.	1%	.	-12%
